What was measured:
Test in all cases: PBM binding z-score (relative to random genomic background probes); higher = stronger binding; sequences stand for … in GC…GCGATTGACAGCGTAGAATGAAGG
[1] = tested on: RARb homodimer (NR concentration 270 nM)
How it was run: (§1)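 Probes were double-stranded and carried 34-nt variable regions with direct-repeat seeds, single-nucleotide variants, half-site ablations and random human genomic background sequences, printed on custom Agilent 4×180K protein-binding microarrays. Arrays were incubated 1 h with ligand-free nuclear receptor dimers in PBS pH 7.4, 2% milk, 0.02% Triton X-100, 1 mM DTT, 0.2 mg/mL BSA and 0.4 mg/ml salmon testes DNA. Antibodies against each partner (one per run) detected binding, and scanned fluorescence was regression-normalized. Binding z-scores use the random background probes as reference.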

[2] = tested on: RARg:RXRa (NR concentration 270 nM, RXRa partner concentration 90 nM)
How it was run: as §1

[3] = tested on: RARg homodimer (NR concentration 270 nM)
How it was run: as §1

[4] = tested on: RXRa DBDmut IVT, anti-RXR (DBD mutation: RXRa K156A/R161A, NR concentration 90 nM)
How it was run: as §1

[5] = tested on: RXRa homodimer (NR concentration 180 nM)
How it was run: as §1

[6] = tested on: THRa:RXRa (NR concentration 90 nM, RXRa partner concentration 90 nM)
How it was run: as §1

[7] = tested on: THRa homodimer (NR concentration 90 nM)
How it was run: as §1

[8] = tested on: VDR:RXRa (NR concentration 270 nM, RXRa partner concentration 90 nM)
How it was run: as §1

[9] = tested on: VDR homodimer (NR concentration 270 nM)
How it was run: as §1

Sequence | PBM binding z-score [1] | PBM binding z-score [2] | PBM binding z-score [3] | PBM binding z-score [4] | PBM binding z-score [5] | PBM binding z-score [6] | PBM binding z-score [7] | PBM binding z-score [8] | PBM binding z-score [9]
ACTTACGGGTCAACGAGGTTTTAGCACGCGTATA | 3.37 | 5.26 | 4.9 | 2.16 | 5.5 | 3.46 | 0.678 | 6.69 | 1.84
ATCTCTAGGTACAGATAGTTCAGTGAATGCAAAT | 0.913 | 0.74 | 0.847 | 1.17 | 0.198 | 0.432 | 0.0409 | 1.18 | 1.65
TCTTGTAGATTAGCAGGTTAAGAAAGCTGGCCAA | 0.292 | -0.0657 | -0.174 | 0.682 | 0.386 | 0.458 | -0.511 | 0.63 | -0.173
CAAACTAGGTCCCCGGAAGGTCAAAGTCCGCATG | 4.26 | 4.15 | 3.32 | 0.0846 | 3.49 | 2.91 | 1.33 | 3.23 | 2.2
AATACAGGGTCATCGTAGGCTAGAGTACGCACAG | 3.49 | 5.66 | 5.17 | 3.57 | 6.87 | 4.05 | 1.63 | 5.2 | 4.03
GATACAGGGTCAGCAAGAGGCCAGAGTATGGAAA | 3.45 | 6.61 | 4.76 | 1.16 | 4.52 | 3.21 | 0.361 | 3.43 | 0.548
CAGCCTAGGTCAGGGCCAGTACAGGAGGAACGTT | 2.81 | 3.02 | 3.74 | -0.352 | 1.45 | 2.02 | 0.539 | 0.635 | -0.209
ATACCAAGGTGATCATGAGGTCGTTGATACTAAC | 1.85 | 2.23 | 1.18 | 1.08 | 1.75 | 3.55 | 2.94 | 3.38 | 3.15
TCTGCTAGGTCAACGATGCTCAGCTAATCTGCTA | 2.66 | 3.76 | 4.76 | 0.989 | 2.18 | 2.47 | 0.23 | 1.15 | -0.64
TCTTGTAGATCCGCAGGTTAAGAAAGCTGGCCAA | -0.00283 | -0.252 | -0.631 | 0.638 | 0.152 | 0.0319 | -0.513 | 0.237 | -0.38
CCTGCTACGTCATGGTCAGCTAATCTACAGTATG | -0.0724 | 0.00255 | -0.0549 | 0.43 | -0.184 | -0.381 | -0.695 | -0.408 | -0.512
TCCTGTAGATCAGCAGGTTAAGAAAGCTGGCCAA | -0.00726 | -0.0905 | -0.286 | 0.636 | 0.412 | 0.129 | -0.526 | 0.177 | -0.526
ATCTCTAGGTAAGACTCAGTTCAGCGAAGAACGC | 0.706 | 0.274 | 0.294 | 0.439 | 0.4 | 0.927 | 0.802 | 0.97 | 1.48
CCTACTGGGCCAAGGACATTGATCAGTCAAAGCA | 0.324 | 0.0324 | 0.267 | -0.538 | -0.348 | 1.29 | 0.695 | -0.496 | 0.333
TCTTGTAGATCAAAGGTTAATAAAGCCGAAGCCT | 1.25 | 1.51 | 0.841 | 1.09 | 2.55 | 1.32 | -0.223 | 1.55 | 0.243
ACTAGCAGTCCAAGGGTCACTCAAGATTAGTCCG | 3.7 | 3.72 | 3.27 | 0.612 | 3.58 | 2.61 | 0.466 | 2.86 | 1.15
CCTACTGGGGCAAGGTTACCATAACGCACAGCCA | 1.26 | 1.22 | 1.37 | -0.688 | 1.02 | 1.14 | 0.409 | 0.252 | 0.0551
ATATGTAGGTTACATCCGGGTCACTCAGGCTATG | 3.14 | 3.8 | 2.2 | 0.745 | 3.03 | 3.94 | 2.97 | 3.71 | 2.29
ACAGACAGGTGAGTGAAGGTAACACAGCTGGACG | 0.48 | 0.416 | 0.789 | -0.436 | 0.647 | 1.87 | -0.183 | -0.0356 | -0.21
CCAGACACGTGAGAAGGTAACTCAGCCTCGATTA | -0.118 | 0.0186 | 0.206 | 0.268 | 0.0109 | -0.00448 | -0.0296 | -0.39 | 0.0283
CTACCAAGGTGAACAAGGACGTTGATTACTATTC | 0.951 | 0.848 | 1.13 | 0.601 | 0.715 | 2.43 | 1.36 | 3.82 | 0.537
TCATATAGGTAATTGCTAGGTGAAAGTCCGATCT | 0.402 | 0.393 | 0.128 | 1.47 | 0.589 | 1.44 | 0.689 | 0.884 | 0.282
GTACCAATGTGAATAGGTCGTTGATGAGTAGGCG | 0.0633 | 0.177 | 0.344 | -0.108 | 0.356 | -0.0211 | -0.677 | -0.000523 | 0.254
CTACCAAGGTGAACAAGGTCGTGGATTACTATTC | 2.22 | 2.24 | 1.63 | 0.592 | 2.7 | 3.64 | 2.18 | 5.77 | 1.27
GCTCGGAGGACAAGGTGAGAGCTTTGTCCGTAGA | 0.56 | 0.159 | 0.805 | -0.507 | -0.256 | 1.5 | 0.465 | -0.606 | -0.74
TTACCAAGGTGAGCTGAGGGCGTTGATCCAACTC | 0.362 | -0.0631 | -0.0832 | -0.14 | 0.126 | 3.36 | 0.287 | 1.89 | 0.247

Source: the supplement of paper PMC6555819
